Read-out in assay [1]: Cyclin Dependent Kinase Inhibitor 1A (CDKN1A), CDKN1A (gene 1026)
The assay is described as follows: LTEA_HepaRG_CDKN1A: Life Technologies and Expression Analysis (LTEA) Assay for Cyclin Dependent Kinase Inhibitor 1A (CDKN1A) using HepaRG (AID 2283450). The conditions noted are these: mRNA level, 48 h; actives raise or lower the signal. In short, it runs like this:
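HepaRG, 48 h dosing, 8-pt half-log series from 100 uM top, 0.5% DMSO vehicle, duplicates. Readout: TaqMan qRT-PCR of CDKN1A transcript, housekeeping-normalized (ACTB, GAPDH, POLR2A). Up/down curve fit relative to DMSO.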

Read-out in assay [2]: Cyclin D1 (CCND1), CCND1 (gene 595)
The experiment in a line: LTEA_HepaRG_CCND1: Life Technologies and Expression Analysis (LTEA) Assay for Cyclin D1 (CCND1) using HepaRG (AID 2283451).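 For AC50: differentiated human HepaRG liver cells in serum-free induction medium.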 The conditions noted are these: mRNA level, 48 h; actives raise or lower the signal. The method, boiled down:
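qRT-PCR (Fluidigm 96.96 array) read-out of transcript level, housekeeping-normalized (ACTB/GAPDH/POLR2A). HepaRG cells, 48 h chemical exposure, 8-point half-log series from 100 uM, 0.5% DMSO vehicle; gain or loss relative to DMSO baseline.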

Read-out in assay [3]: catalase (CAT), CAT (gene 847)
The assay is described as follows: LTEA_HepaRG_CAT: Life Technologies and Expression Analysis (LTEA) Assay for catalase (CAT) using HepaRG (AID 2283452). The conditions noted are these: mRNA level, 48 h; actives raise or lower the signal. The method, boiled down: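 Expression of CAT was quantified by TaqMan qRT-PCR with ACTB/GAPDH/POLR2A normalization after 48 h chemical exposure of HepaRG. Eight-point half-log series, top 100 uM, in 0.5% DMSO; gain or loss fitted against vehicle.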

Read-out in assay [4]: flavin-containing dimethylaniline monooxygenases 3 (FMO3), FMO3 (gene 2328)
The experiment in a line: LTEA_HepaRG_FMO3: Life Technologies and Expression Analysis (LTEA) Assay for flavin-containing dimethylaniline monooxygenases 3 (FMO3) using HepaRG (AID 2283453).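 For AC50: differentiated human HepaRG liver cells in serum-free induction medium.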 The conditions noted are these: mRNA level, 48 h; actives raise or lower the signal. In short, it runs like this:
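Eight-point concentration-response in serum-free HepaRG cultures (top 100 uM, 0.5% DMSO, 48 h). Read-out: FMO3 mRNA level normalized to three endogenous control genes, fitted bidirectionally versus vehicle.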

Read-out in assay [5]: Cytochrome P450 (CYP1A1), CYP1A1 (gene 1543)
The assay is described as follows: LTEA_HepaRG_CYP1A1: Life Technologies and Expression Analysis (LTEA) Assay for Cytochrome P450 (CYP1A1) using HepaRG (AID 2283454). As to conditions: mRNA level, 48 h; actives raise or lower the signal. In short, it runs like this: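 qRT-PCR read-out: CYP1A1 transcript normalized to three housekeeping genes, fitted bidirectionally against 0.5% DMSO vehicle baseline. Human HepaRG cells, 48 h chemical exposure, 8-point half-log series topping at 100 uM.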

Read-out in assay [6]: CFLAR gene, CFLAR (gene 8837)
The assay is described as follows: LTEA_HepaRG_CFLAR: Life Technologies and Expression Analysis (LTEA) Assay for CFLAR gene using HepaRG (AID 2283455). As to conditions: mRNA level, 48 h; actives raise or lower the signal. The method, boiled down:
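Transcript level by qRT-PCR (normalized to ACTB, GAPDH and POLR2A) after 48 h chemical exposure of HepaRG cells, top concentration 100 uM with half-log steps, 0.5% DMSO vehicle, duplicates; fitted bidirectionally against DMSO baseline.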

Read-out in assay [7]: Forkhead box O1 (FOXO1), FOXO1 (gene 2308)
The assay is described as follows: LTEA_HepaRG_FOXO1: Life Technologies and Expression Analysis (LTEA) Assay for Forkhead box O1 (FOXO1) using HepaRG (AID 2283456). As to conditions: mRNA level, 48 h; actives raise or lower the signal. The method, boiled down: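 FOXO1 transcript quantified by qRT-PCR after 48 h chemical exposure (top 100 uM, half-log steps, 0.5% DMSO) of HepaRG cells, housekeeping-normalized (ACTB/GAPDH/POLR2A). Changes fitted in both directions relative to vehicle.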

Read-out in assay [8]: growth arrest and DNA damage 45 (GADD45A), GADD45A (gene 1647)
The assay is described as follows: LTEA_HepaRG_GADD45A: Life Technologies and Expression Analysis (LTEA) Assay for growth arrest and DNA damage 45 (GADD45A) using HepaRG (AID 2283458). The conditions noted are these: mRNA level, 48 h; actives raise or lower the signal. In short, it runs like this:
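HepaRG, 48 h exposure, 8 conc. (top 100 uM, half-log steps), 0.5% DMSO vehicle, duplicates. Read-out: qRT-PCR mRNA level, housekeeping-normalized (ACTB/GAPDH/POLR2A). Curves fit bidirectionally vs DMSO baseline.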

Read-out in assay [9]: Forkhead box O3 (FOXO3), FOXO3 (gene 2309)
The assay is described as follows: LTEA_HepaRG_FOXO3: Life Technologies and Expression Analysis (LTEA) Assay for Forkhead box O3 (FOXO3) using HepaRG (AID 2283459). As to conditions: mRNA level, 48 h; actives raise or lower the signal. In short, it runs like this: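 FOXO3 transcript measured by qRT-PCR (normalized to ACTB, GAPDH, POLR2A) after 48 h exposure of HepaRG cells in serum-free induction medium. Duplicates, eight half-log concentrations up to 100 uM, 0.5% DMSO; gain or loss fitted against DMSO.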

Read-out in assay [10]: ABC Transporter (ABCB1), ABCB1 (gene 5243)
The assay is described as follows: LTEA_HepaRG_ABCB1: Life Technologies and Expression Analysis (LTEA) Assay for ABC Transporter (ABCB1) using HepaRG (AID 2283460). The conditions noted are these: mRNA level, 48 h; actives raise or lower the signal. The method, boiled down:
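ABCB1 transcript level measured by TaqMan qRT-PCR against three housekeeping genes after 48 h chemical exposure of differentiated HepaRG cells. Top concentration 100 uM, half-log steps, eight points, 0.5% DMSO vehicle; bidirectional fit relative to DMSO.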

Read-out in assay [11]: ABC Transporter (ABCB11), ABCB11 (gene 8647)
The experiment in a line: LTEA_HepaRG_ABCB11: Life Technologies and Expression Analysis (LTEA) Assay for ABC Transporter (ABCB11) using HepaRG (AID 2283463). The conditions noted are these: mRNA level, 48 h; actives raise or lower the signal. In short, it runs like this: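 ABCB11 transcript levels quantified by TaqMan qRT-PCR against three housekeeping genes after 48 h chemical exposure of HepaRG cultures. Concentrations up to 100 uM in half-log steps, 0.5% DMSO vehicle; both induction and suppression scored.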

Read-out in assay [12]: ABC Transporter (ABCC2), ABCC2 (gene 1244)
The assay is described as follows: LTEA_HepaRG_ABCC2: Life Technologies and Expression Analysis (LTEA) Assay for ABC Transporter (ABCC2) using HepaRG (AID 2283464). The conditions noted are these: mRNA level, 48 h; actives raise or lower the signal. The method, boiled down: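 qRT-PCR (TaqMan, Fluidigm array) read-out of ABCC2 mRNA, normalized to three housekeeping genes. Differentiated HepaRG cells were treated 48 h in serum-free induction medium with 8-point half-log series from 100 uM in 0.5% DMSO; curves fitted bidirectionally relative to DMSO.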

Read-out in assay [13]: Broad substrate specificity ATP-binding cassette transporter ABCG2 (Homo sapiens) (UniProt Q9UNQ0)
The experiment in a line: LTEA_HepaRG_ABCG2: Life Technologies and Expression Analysis (LTEA) Assay for ABC Transporter (ABCG2) using HepaRG (AID 2283465). As to conditions: mRNA level, 48 h; actives raise or lower the signal. The method, boiled down: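 ABCG2 transcript was quantified by TaqMan qRT-PCR against three housekeeping genes in HepaRG cells. Cells were treated in duplicate for 48 h across an 8-point half-log series up to 100 uM, with 0.5% DMSO vehicle. Gain or loss versus DMSO was fit.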

Read-out in assay [14]: ATP-citrate lyase (ACLY), ACLY (gene 47)
The assay is described as follows: LTEA_HepaRG_ACLY: Life Technologies and Expression Analysis (LTEA) Assay for ATP-citrate lyase (ACLY) using HepaRG (AID 2283466). The conditions noted are these: mRNA level, 48 h; actives raise or lower the signal. In short, it runs like this:
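ACLY mRNA quantified by qRT-PCR on Fluidigm arrays against three housekeeping genes, after 48 h chemical treatment of HepaRG cells (top concentration 100 uM, half-log steps, 0.5% DMSO vehicle). Up- or down-regulation fitted relative to DMSO.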

Read-out in assay [15]: Alkaline Phosphatase, Placental (ALPP) gene, ALPP (gene 250)
The experiment in a line: LTEA_HepaRG_ALPP: Life Technologies and Expression Analysis (LTEA) Assay for Alkaline Phosphatase, Placental (ALPP) gene using HepaRG (AID 2283468).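 For AC50: differentiated human HepaRG liver cells in serum-free induction medium.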 As to conditions: mRNA level, 48 h; actives raise or lower the signal. In short, it runs like this:
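qRT-PCR readout of ALPP mRNA (Fluidigm TaqMan), normalized to ACTB/GAPDH/POLR2A, after 48 h chemical exposure of HepaRG cells; 8-point half-log series, top 100 uM, 0.5% DMSO vehicle. Bidirectional curve fit versus DMSO baseline.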

Read-out in assay [16]: Bcl-2 (BAD) gene, BAD (gene 572)
The experiment in a line: LTEA_HepaRG_BAD: Life Technologies and Expression Analysis (LTEA) Assay for Bcl-2 (BAD) gene using HepaRG (AID 2283469). The conditions noted are these: mRNA level, 48 h; actives raise or lower the signal. The method, boiled down:
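Read-out: qRT-PCR of BAD mRNA, normalized to three housekeeping genes. Human HepaRG cultures got 48 h chemical exposure in 0.5% DMSO, duplicate eight-point half-log series topping at 100 uM. Gain or loss of signal fitted versus DMSO vehicle.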

Assay [17] can be described thus: CEETOX_H295R_TESTO: CeeTox H295R High-throughput Steroidogenesis Assay for Testosterone (TESTO) (AID 2283457). As to conditions: actives raise or lower the signal. The method, boiled down:
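Readout: testosterone quantified by HPLC-MS/MS (C18, ESI positive) after MTBE liquid-liquid extraction of culture medium. Cells were H295R, 48 h chemical exposure per OECD 456 with modifications. Gain or loss of signal fitted relative to DMSO.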

Read-out in assay [18]: ABC Transporter (ABCC3), ABCC3 (gene 8714)
The experiment in a line: LTEA_HepaRG_ABCC3: Life Technologies and Expression Analysis (LTEA) Assay for ABC Transporter (ABCC3) using HepaRG (AID 2283462). The conditions noted are these: mRNA level, 48 h; actives raise or lower the signal. In short, it runs like this: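 qRT-PCR read-out of ABCC3 transcript, normalized to three housekeeping genes (ACTB, GAPDH, POLR2A), after 48 h chemical exposure of human HepaRG cells. Eight half-log concentrations, highest 100 uM, in 0.5% DMSO; gain or loss fitted relative to DMSO baseline.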

Read-out in assay [19]: Peroxisomal acyl-coenzyme A oxidase 1 (ACOX1) gene, ACOX1 (gene 51)
The assay is described as follows: LTEA_HepaRG_ACOX1: Life Technologies and Expression Analysis (LTEA) Assay for Peroxisomal acyl-coenzyme A oxidase 1 (ACOX1) gene using HepaRG (AID 2283467). The conditions noted are these: mRNA level, 48 h; actives raise or lower the signal. In short, it runs like this: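 ACOX1 transcript levels were quantified by TaqMan qRT-PCR against three housekeeping genes after 48 h chemical exposure of differentiated human HepaRG cells. Exposure used eight half-log steps topping at 100 uM, 0.5% DMSO vehicle, in duplicate. Bidirectional curve fits were made relative to DMSO.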

The structures appear in SMILES notation. Calls of active or inactive are those of the source. Rule for the calls: active = hit-call score of the fitted dose curve at least 0.9, where 1 is the maximum; inactive = score below 0.9.

Sequence of Broad substrate specificity ATP-binding cassette transporter ABCG2 (Homo sapiens) (Q9UNQ0 whole entry, looked up): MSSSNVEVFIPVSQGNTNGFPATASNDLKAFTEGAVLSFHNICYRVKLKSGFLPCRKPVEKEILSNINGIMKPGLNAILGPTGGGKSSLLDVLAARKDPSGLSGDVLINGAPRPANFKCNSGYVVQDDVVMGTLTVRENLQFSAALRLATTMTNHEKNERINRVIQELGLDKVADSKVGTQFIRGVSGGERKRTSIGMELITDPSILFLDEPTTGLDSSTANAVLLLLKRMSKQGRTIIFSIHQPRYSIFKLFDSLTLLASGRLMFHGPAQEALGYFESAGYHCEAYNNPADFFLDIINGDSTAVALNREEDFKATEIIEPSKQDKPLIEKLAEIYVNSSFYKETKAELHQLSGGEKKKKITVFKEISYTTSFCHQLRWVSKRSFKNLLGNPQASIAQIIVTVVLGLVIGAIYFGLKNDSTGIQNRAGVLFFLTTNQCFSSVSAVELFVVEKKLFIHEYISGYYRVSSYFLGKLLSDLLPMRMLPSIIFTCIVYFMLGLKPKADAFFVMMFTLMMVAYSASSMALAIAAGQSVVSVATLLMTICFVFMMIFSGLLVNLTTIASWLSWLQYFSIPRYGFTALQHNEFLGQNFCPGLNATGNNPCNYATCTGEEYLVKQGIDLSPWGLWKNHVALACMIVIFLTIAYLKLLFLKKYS

Consider `CN1C(=O)N(c2ccccc2Br)Cc2cnc(Nc3ccc4c(c3)OCC(CO)O4)nc21` (stereo not given), for which the call in [1], in [6], in [9], in [13] and in assay [16] was inactive. The AC50 in assay [2] was 50 µM (active); in assay [3], 67.2 µM (active); in [4] it was 44.8 µM (active); in [5], 12.1 µM (active); in [7] it was 39.2 µM (active); in assay [8] it was 0.0221 µM (active). Further, the AC50 is 89.9 µM (active) in assay [10]; 80.3 µM (active) in assay [11]; 77.1 µM (active) in [12]; 50 µM (active) in assay [14]; 2.93 µM (active) in [15].

As for `CCCCOC(=O)c1ccc(O)cc1`, the result in assay [1], in [2], in assay [3], in assay [4], in assay [5] and in [6] was inactive. The outcome in [7], in assay [17], in assay [8], in assay [10], in assay [11] and in assay [12] was inactive. For the same molecule, the call in [13], in [14], in assay [15] and in assay [16] was inactive.

`Cc1cc(F)ccc1-c1cc(N2CC[C@@H](O)[C@H]2CO)ncc1N(C)C(=O)C(C)(C)c1cc(C(F)(F)F)cc(C(F)(F)F)c1`: the AC50 is 12.3 µM (active) in assay [1]; 11.7 µM (active) in assay [3]; 21.9 µM (active) in [4]; 70.6 µM (active) in assay [5]; 75.7 µM (active) in assay [6]; 10.3 µM (active) in assay [10]. The AC50 in [11] is 21.8 µM (active); in assay [12], 70.7 µM (active); in assay [13], 16.7 µM (active); in [19] it was 8.09 µM (active); in assay [15], 16.5 µM (active); in assay [16], 72.1 µM (active). The molecule was called inactive in assay [2], in assay [7], in assay [8], in assay [9], in assay [18] and in [14].

Values taken from PubChem BioAssay (EPA / NIEHS).
